Measured values published in PubChem BioAssay (NCATS).
Results filed as inconclusive are left out. Entries that show only a call come without a potency. The source made the active and inactive calls. The call rests on the fitted dose curve; in most records, active means well fitted inhibition curve with a large enough effect; inconclusive means small, poorly fitted or top-dose-only effect; inactive means flat fitted curve, though single readings scatter.

Molecular target: Phospholipid hydroperoxide glutathione peroxidase GPX4 (Homo sapiens) (UniProt P36969)
Experiment: Primary qHTS Assay for Inhibitors of Recombinant Selenoprotein Glutathione Peroxidase 4 (GPX4) (AID 1845192); further: nearly all actives have a fitted effect of over 65% in size
Settings: recombinant GPX4, GR-coupled NADPH fluorescence, 15 min; series mostly up to 50 µM
From the text: Assay Provider: Elias S.J. Arner MD PhD.
Department of Medical Biochemistry and Biophysics
Karolinska Institutet, Solna, Stockholm, Sweden
Selenoprotein glutathione peroxidases (GPX), like the ubiquitously expressed GPX1 and the ferroptosis modulator GPX4, enact their antioxidant activities by reducing hydroperoxides using glutathione. […] GPX1 and GPX4 inhibitors have thus shown promise as anti-cancer agents. Existing inhibitors are often promiscuous, or modulate GPX activity only indirectly, so novel direct inhibitors identified through screening against GPX1 and GPX4 could be valuable. Here, we developed optimized glutathione reductase (GR)-coupled GPX assays for the biochemical high-throughput screen (HTS) of almost 12,000 compounds with known mechanisms of action. Initial hits were triaged using a GR counter-screen, assessed for isoform specificity using a separate GPX2 assay, and were assessed for general selenocysteine-targeting activity using a thioredoxin reductase (TXNRD1) assay. With this suite of assays, we identified novel GPX1/GPX2- and GPX4-specific inhibitors and can here present a validated pipeline for future discovery research for selenoprotein-targeting agents.
SEQUENCE No. (e.g., 1, 2, 3, etc.); […] (e.g., Cells, Incubation, Reagent, etc.); VALUE; DESCRIPTION.
1; Reagent 1; 3 uL; 333.33 nM GPx4 enzyme or no enzyme control in 1536-well, black, solid Greiner assay plate.
2; Compound; 25 nL; Kalypsis pin tool (Wako USA) equipped with a 1536-well pin head.
3; Incubation; 30 min; room temperature.
4; Reagent 2; 1 uL; 500 nM GR, 5 mM GSH, 2.5 mM NADPH solution
5; Reagent 3; 1 uL; 2.5 mM CHP in 50% EtOH.
6; Detection; Fluorescence; ViewLux microplate reader, excitation 340 nm and emission 450 nm.
7; Incubation; 15 min; room temperature.
8; Detection; Fluorescence; ViewLux microplate reader, excitation 340 nm and emission 450 nm.
NOTES (numbers refer to Sequence numbers above)
1. 3 µL of 333.33 nM GPX4 and 0.016% BSA in assay buffer (50 mM Tris-HCl, 2 mM EDTA (pH 7.5), 150 mM NaCl) was added to columns 3-48 of 1536-well plates using a BioRAPTR Flying Reagent Dispenser (Let's Go Robotics (LGR), Carlsbad, CA). A no-enzyme control (0.01% BSA in TES assay buffer) was added to columns 1-2.
2. 25 nL, library and DMSO controls were added to each well with a pin tool (Kalypsys).
3. The assay plates were incubated for 30 minutes at room temperature.
4. 1 µL of master mix (500 nM glutathione reductase (GR), 5 mM reduced glutathione (GSH), 2.5 mM NADPH in assay buffer) was added.
5. 1 µL of cumene hydroperoxide (CHP) ([2.5 mM] in 50% EtOH) was then added within 5 minutes to initiate the reaction. Final concentrations were: 200 nM GPX4, 1 mM GSH, 0.5 mM CHP, 0.5 mM NADPH, 100 nM GR, 0.01% BSA.
6. Initial fluorescence readout (t=0) at 340/450 nm was measured using a ViewLux multimodal detector (PerkinElmer, Waltham, MA).
8. Endpoint fluorescence readout (t=15) at 340/450 nm was measured 15 min after room temperature incubation.

Chain of Phospholipid hydroperoxide glutathione peroxidase GPX4 (Homo sapiens) (P36969 whole entry, looked up): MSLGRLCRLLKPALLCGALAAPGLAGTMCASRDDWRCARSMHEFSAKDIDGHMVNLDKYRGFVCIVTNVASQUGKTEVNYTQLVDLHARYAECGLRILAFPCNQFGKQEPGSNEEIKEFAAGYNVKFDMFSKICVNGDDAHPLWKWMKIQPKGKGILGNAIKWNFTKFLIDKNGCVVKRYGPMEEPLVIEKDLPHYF

| Compound | Potency |
| --- | --- |
| O=C1CCCN1CC#CCN1CCCC1 | inactive |
| CCc1c(C(=O)C(N)=O)c2c(OCC(=O)O)cccc2n1Cc1ccccc1 | inactive |
| C#CC1(O)CCC2C3CCC4=CC(=O)CCC4(C)C3CCC21C (stereo not given) | inactive |
| CCOC(=O)c1c(C(C#N)=CN)c2ccc(Cl)c(Cl)c2n1C | inactive |
| CN(C)[C@@H]1C(=O)C(C(N)=O)=C(O)[C@@]2(O)C(=O)C3=C(O)c4c(O)cccc4[C@@](C)(O)[C@H]3[C@H](O)[C@@H]12 | inactive |
| C=CCC1=C(C)C(OC(=O)C2C(C=C(C)C)C2(C)C)CC1=O (stereo not given) | inactive |
| CC(C)N(CCNC(=O)CN1CCCC1=O)C(C)C | inactive |
| CC(N[C@H]1C[C@H]1c1ccccc1)c1ccc2c(c1)OCCO2 (stereo not given in full) | inactive |
| CCN(CC)C(=O)c1ccc(C2=CC3(CCNCC3)Oc3cccc(O)c32)cc1 | inactive |
| C1CCC(NC2CCCCC2)CC1 | inactive |
| CC(=O)Nc1ccc(OC[C@](C)(O)C(=O)Nc2ccc([N+](=O)[O-])c(C(F)(F)F)c2)cc1 | inactive |
| O=[N+]([O-])/N=C1\NCCN1Cc1ccc(Cl)nc1 | inactive |
| COc1ccc(C(=O)c2c(C)n(CCN3CCOCC3)c3cc(I)ccc23)cc1 | inactive |
| C/C=C(/C)C(=O)O[C@H]1C(C)=C2[C@H]([C@@H]1OC(=O)CCCCCCC)[C@@](C)(OC(C)=O)C[C@H](OC(=O)CCC)[C@@]1(O)[C@H]2OC(=O)[C@@]1(C)O | inactive |
| Cc1[nH]nc2ccc(-c3cncc(OC[C@@H](N)Cc4c[nH]c5ccccc45)c3)cc12 | inactive |
| NC(CCP(=O)(O)O)C(=O)O (stereo not given) | inactive |
| O=c1[nH]c2ccc(Cl)cc2c(N[C@@H]2CN3CCC2CC3)c1-c1nc2ccccc2[nH]1 | inactive |
| O=C(O)[C@@H]1CCN1 | inactive |
| CSCC[C@@H](NC(=O)[C@@H](Cc1ccccc1)NC(=O)CNC(=O)CNC(=O)[C@@H](N)Cc1ccc(O)cc1)C(=O)O | inactive |
| O=C(Cc1ccc(Cl)c(Cl)c1)N1CCCCC1CN1CCCC1 (stereo not given) | inactive |

| Compound | Potency |
| --- | --- |
| O=[N+]([O-])c1ccc([As](=O)(O)O)cc1 | inactive |
| CC[C@@H](C(N)=O)N1CCCC1=O | inactive |
| CCCN1CCC[C@H](c2cccc(O)c2)C1 | inactive |
| CC(=O)[O][Hg][c]1ccccc1 | inactive |
| S=C(NC1CCCCC1)N1CCC(c2cnc[nH]2)CC1 | inactive |
| COc1cc([C@@H]2c3cc4c(cc3[C@@H](O)C3COC(=O)C32)OCO4)cc(OC)c1O (stereo not given in full) | inactive |
| Cc1ccccc1-n1c(Cn2ncc3c(N)ncnc32)nc2cccc(C)c2c1=O | inactive |
| O=C(Nc1ccncc1)C(=O)c1cn(Cc2ccc(Cl)cc2)c2ccccc12 | inactive |
| CN(C)NC(=O)CCC(=O)O | inactive |
| O=C(Oc1ccc([N+](=O)[O-])cc1)N1CCC(C(O)(c2ccc3c(c2)OCO3)c2ccc3c(c2)OCO3)CC1 | inactive |
| C[C@]12CC[C@@H]3[C@@H](CCC4=CC(=O)CC[C@@H]43)[C@@H]1CC[C@@H]2OC(=O)CCc1ccccc1 | inactive |
| CCNC(=O)CC1N=C(c2ccc(Cl)cc2)c2cc(OC)ccc2-n2c(C)nnc21 (stereo not given) | inactive |
| O=C(N[C@H]1CN2CCC1CC2)c1ccc(Cl)cc1 | inactive |
| CC(C)Oc1cccnc1N(C)C1CCN(Cc2ccccc2)CC1 | inactive |
| CC1(N2CCC(n3c([C@@H]4CCCNC4)nc4ccccc43)CC2)CCCCCCC1 | inactive |
| CCNC(=O)C[C@@H]1N=C(c2ccc(Cl)cc2)c2cc(OC)ccc2-n2c(C)nnc21 | inactive |
| O=C(NCC1CCOCC1)c1cnc(Nc2ccc(Cl)cc2Cl)nc1C(F)(F)F | inactive |
| COC1=C[C@@H]2[C@@H]3Cc4ccc(OC)c(O)c4[C@]2(CCN3C)CC1=O | inactive |
| C[C@@H](N)Cc1cnc[nH]1 | inactive |
| C[C@]12N[C@H](Cc3ccccc31)c1ccccc12 | inactive |
